Experiment [1] is described as follows: ATG_DR4_LXR_CIS: Attagene CIS-FACTORIAL HepG2 Assay for human Liver X Receptor (LXR), DR4 submotif (AID 2282929). Particulars: HepG2 Attagene DR4 cis-reporter, mRNA transcription; AC50: actives raise or lower the signal unless noted; outcome: actives raise or lower the signal unless noted. In outline: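 Transiently transfected HepG2 liver cells; cis-regulated reporters; 24 h dosing. RT-PCR plus CE read-out of reporter mRNA. DMSO baseline, bidirectional curve fitting.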

The nature of experiment [2]: ATG_AP_1_CIS: Attagene CIS-FACTORIAL HepG2 Assay for human Activator Protein 1 (AP-1) (AID 2282931). To be noted: HepG2 Attagene cis-factorial AP-1 reporter mRNA; actives raise or lower the signal. Put shortly: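 We transfected HepG2 cells transiently with a set of cis-regulated reporter transcription units, dosed them for 24 h, and quantified reporter mRNA via RT-PCR and capillary electrophoresis, scoring gain or loss of signal relative to DMSO.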

Experiment [3] can be described thus: ATG_AP_2_CIS: Attagene CIS-FACTORIAL HepG2 Assay for human Activator Protein 2 (AP-2) (AID 2282932). To be noted: HepG2 AP-2 cis-reporter, Attagene transcription factor profiling; AC50: actives raise or lower the signal unless noted; outcome: actives raise or lower the signal unless noted. Put shortly: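 HepG2, transient MRTU transfection, cis-regulated reporters; 24 h compound exposure; RNA isolated, RT-PCR, 6-FAM labelling, HpaI digest, CE fluorescence. DMSO = negative control/baseline, bidirectional fit.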

Experiment [4] can be described thus: ATG_BRE_CIS: Attagene CIS-FACTORIAL HepG2 Assay for human Bone Morphogenetic Protein (BMP) Response Element (BRE) (AID 2282933). To be noted: HepG2 BMP response element reporter, Attagene transcription factor profiling; actives raise or lower the signal. Put shortly:
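Transient MRTU transfection of human HepG2 liver cells; 24 h compound treatment; total RNA isolated, reverse-transcribed, PCR-amplified, 6-FAM labelled, HpaI-cut, capillary electrophoresis. DMSO = negative control/baseline, bidirectional fit.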

Experiment [5] has as its target Retinoic acid receptor alpha (Homo sapiens) (UniProt P10276). In words: ATG_DR5_RAR_CIS: Attagene CIS-FACTORIAL HepG2 Assay for human Retinoic Acid Receptor Alpha (RARE), DR5 submotif (AID 2282934). Particulars: HepG2 Attagene cis-factorial RARE DR5 reporter, mRNA; actives raise or lower the signal. Put shortly: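 Reporter transcripts from a DR5-regulated unit, measured via RT-PCR plus capillary electrophoresis, reflect endogenous RAR activity in transiently transfected human HepG2 liver cells. Exposure lasted 24 h; gain or loss of signal scored against DMSO.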

The target in experiment [6] is Transcription factor E2F1 (Homo sapiens) (UniProt Q01094). In words: ATG_E2F_CIS: Attagene CIS-FACTORIAL HepG2 Assay for human E2F Transcription Factor 1 (AID 2282935). To be noted: HepG2 Attagene cis-reporter, E2F reporter RNA transcripts; actives raise or lower the signal. Put shortly:
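Cis-element reporter mRNA induction in transiently transfected HepG2, 24 h exposure. Activity fitted in both directions relative to DMSO negative control.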

Experiment [7] in a line: ATG_E_Box_CIS: Attagene CIS-FACTORIAL HepG2 Assay for human Enhancer Box (E-box) (AID 2282936). Particulars: HepG2 E-box cis-reporter transcription, actives raise or lower the signal. Put shortly: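 Cells: HepG2 (human liver), transient MRTU transfection. Exposure 24 h. RNA → oligo(dT) RT → PCR → 6-FAM label → HpaI → CE. Activity fitted both directions relative to DMSO.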

Experiment [8] can be described thus: ATG_M_61_CIS: Attagene CIS-FACTORIAL HepG2 Assay for M61 Transcription Factor (Internal Marker) (AID 2282937). To be noted: HepG2 Attagene CIS-FACTORIAL M61 internal marker reporter; actives raise or lower the signal. In outline:
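Multiplexed reporter mRNA assay, HepG2 human hepatoma cells, 24 h treatment. Signal: FAM-labelled, HpaI-digested RT-PCR fragments by CE. Fit: bidirectional, baseline DMSO.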

The nature of experiment [9]: ATG_EGR_CIS: Attagene CIS-FACTORIAL HepG2 Assay for human Early Growth Response 1 (EGR1) (AID 2282938). To be noted: HepG2 Attagene CIS-FACTORIAL EGR reporter mRNA; actives raise or lower the signal. Put shortly:
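Multiplexed cis-reporter system in human hepatoma HepG2 cells, transiently transfected. Cells are dosed for 24 h; reporter transcripts are amplified, fluorescently tagged and sized by capillary electrophoresis, with DMSO as negative control.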

Experiment [10] is described as follows: ATG_M_19_CIS: Attagene CIS-FACTORIAL HepG2 Assay for M19 Transcription Factor (Internal Marker) (AID 2282939). To be noted: HepG2 Attagene CIS-FACTORIAL M19 internal marker reporter; actives raise or lower the signal. In outline:
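Transfect HepG2 with MRTU reporter library → dose chemical, 24 h → isolate total RNA, reverse-transcribe with oligo(dT) → PCR, 6-FAM label, HpaI cut (2 h, 37 C) → capillary electrophoresis. Bidirectional fit vs DMSO.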

The nature of experiment [11]: ATG_ERE_CIS: Attagene CIS-FACTORIAL HepG2 Assay for Estrogen Response Element (ERE) (AID 2282940). To be noted: HepG2 ERE cis-reporter, Attagene RNA transcript; actives raise or lower the signal. In outline:
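Transient MRTU transfection of human HepG2; cis-element promoters; 24 h dosing; total RNA → RT (oligo dT) → PCR → 6-FAM primer extension → HpaI digest → CE fluorescence. Bidirectional fit, DMSO baseline.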

Experiment [12] can be described thus: ATG_Ets_CIS: Attagene CIS-FACTORIAL HepG2 Assay for human Erythroblast Transformation Specific (ETS) (AID 2282941). Particulars: HepG2 ETS cis-reporter transcription; AC50: actives raise or lower the signal unless noted; outcome: actives raise or lower the signal unless noted. In outline: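 After transient cis-reporter transfection, HepG2 cells receive test chemical for 24 h. Reporter mRNA levels, measured by RT-PCR and capillary electrophoresis fluorescence, are analysed bidirectionally relative to the DMSO baseline.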

Experiment [13] in a line: ATG_FoxO_CIS: Attagene CIS-FACTORIAL HepG2 Assay for human Forkhead box O (FoxO) (AID 2282943). To be noted: HepG2 Attagene cis-reporter, FoxO element, mRNA; actives raise or lower the signal. In outline:
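Endogenous transcription factor activity read from multiplexed cis-promoter reporter transcripts in transiently transfected HepG2, 24 h after dosing. Reporter RNA measured via RT-PCR plus capillary electrophoresis of FAM-labeled products; gain or loss relative to DMSO.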

A short description of experiment [14]: ATG_GATA_CIS: Attagene CIS-FACTORIAL HepG2 Assay for human GATA Binding Protein (AID 2282944). To be noted: HepG2 GATA cis-element reporter, Attagene multiplex mRNA; actives raise or lower the signal. Put shortly: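 Transient MRTU transfection, HepG2, 24 h compound exposure. Total RNA → oligo(dT) RT → PCR → 6-FAM primer extension → HpaI cut → CE. Bidirectional fit vs DMSO.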

Experiment [15] can be described thus: ATG_GLI_CIS: Attagene CIS-FACTORIAL HepG2 Assay for human Zinc Finger Protein GLI1 (AID 2282945). Particulars: HepG2, Attagene cis-factorial reporter mRNA, GLI element; actives raise or lower the signal. In outline: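 Bidirectional curve fits relative to DMSO, using reporter mRNA levels from RT-PCR plus capillary electrophoresis. Cells were HepG2 transiently carrying cis-regulated reporter constructs, harvested 24 h after dosing.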

A short description of experiment [16]: ATG_GRE_CIS: Attagene CIS-FACTORIAL HepG2 Assay for human Glucocorticoid Response Elements (GRE) (AID 2282947). To be noted: HepG2 GRE cis-reporter, Attagene multiplex mRNA; AC50: actives raise or lower the signal unless noted; outcome: actives raise or lower the signal unless noted. Put shortly:
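Transient MRTU transfection of human HepG2 liver cells; cis-regulated reporters report endogenous factors. 24 h dosing → RNA isolation → RT-PCR → 6-FAM primer extension → HpaI cut → CE fragment analysis. Bidirectional fit, DMSO negative control.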

A short description of experiment [17]: ATG_ISRE_CIS: Attagene CIS-FACTORIAL HepG2 Assay for human Interferon Regulatory Factor 1 (IRF1) binding to an Interferon-Stimulated Response Element (ISRE) (AID 2282948). Particulars: HepG2 ISRE cis-reporter (Attagene), mRNA transcription readout; actives raise or lower the signal. In outline: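 Quantitation relies on labelled RT-PCR fragments separated by capillary electrophoresis. Human HepG2 cells bearing cis-promoter reporter constructs were treated 24 h; DMSO served as baseline for bidirectional fitting.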

In experiment [18] the target is Aryl hydrocarbon receptor (Homo sapiens) (UniProt P35869). The experiment in a line: ATG_Ahr_CIS: Attagene CIS-FACTORIAL HepG2 Assay for human Aryl Hydrocarbon Receptor (Ahr) (AID 2282930). Particulars: HepG2 AhR cis-factorial reporter transcription; actives raise or lower the signal. In outline:
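Reporter mRNA levels, quantified by RT-PCR and fluorescent capillary electrophoresis, reflect endogenous AhR transcriptional activity in HepG2 cells carrying transfected cis-promoter reporter constructs. Readout at 24 h post-dose; gain or loss fitted against DMSO baseline.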

The target of experiment [19] is Hepatocyte nuclear factor 3-beta (Homo sapiens) (UniProt Q9Y261). In words: ATG_FoxA2_CIS: Attagene CIS-FACTORIAL HepG2 Assay for human Forkhead box A2 (FOXA2) (AID 2282942). Particulars: HepG2 cis-reporter transcription factor activity, 24 h; actives raise or lower the signal. Put shortly: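 Multiplexed cis-element reporter assay in transiently transfected HepG2. Twenty-four hours post-dosing, RNA was reverse-transcribed, amplified, FAM-labelled, HpaI-digested and separated by CE. Activity gain or loss relative to DMSO.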
Hepatocyte nuclear factor 3-beta (Homo sapiens), sequence (Q9Y261 whole entry, looked up): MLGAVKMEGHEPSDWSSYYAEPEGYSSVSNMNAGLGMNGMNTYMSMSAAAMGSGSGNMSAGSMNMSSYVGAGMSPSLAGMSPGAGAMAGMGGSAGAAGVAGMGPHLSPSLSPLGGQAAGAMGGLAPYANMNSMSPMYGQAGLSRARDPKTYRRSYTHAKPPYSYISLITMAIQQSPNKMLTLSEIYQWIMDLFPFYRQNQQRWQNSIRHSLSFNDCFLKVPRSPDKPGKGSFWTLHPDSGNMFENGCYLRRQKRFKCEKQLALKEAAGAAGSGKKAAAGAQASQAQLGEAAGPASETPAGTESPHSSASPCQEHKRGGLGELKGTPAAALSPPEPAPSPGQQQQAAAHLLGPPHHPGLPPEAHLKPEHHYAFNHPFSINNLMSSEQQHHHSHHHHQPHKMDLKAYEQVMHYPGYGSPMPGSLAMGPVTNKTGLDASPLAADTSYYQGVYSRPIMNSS

The values that follow come from PubChem BioAssay (EPA / NIEHS).

Active and inactive are the calls of the source. The calls were made as follows: active = hit-call score of the fitted dose curve at least 0.9, where 1 is the maximum; inactive = score below 0.9.

Retinoic acid receptor alpha (Homo sapiens), sequence (P10276 whole entry, looked up): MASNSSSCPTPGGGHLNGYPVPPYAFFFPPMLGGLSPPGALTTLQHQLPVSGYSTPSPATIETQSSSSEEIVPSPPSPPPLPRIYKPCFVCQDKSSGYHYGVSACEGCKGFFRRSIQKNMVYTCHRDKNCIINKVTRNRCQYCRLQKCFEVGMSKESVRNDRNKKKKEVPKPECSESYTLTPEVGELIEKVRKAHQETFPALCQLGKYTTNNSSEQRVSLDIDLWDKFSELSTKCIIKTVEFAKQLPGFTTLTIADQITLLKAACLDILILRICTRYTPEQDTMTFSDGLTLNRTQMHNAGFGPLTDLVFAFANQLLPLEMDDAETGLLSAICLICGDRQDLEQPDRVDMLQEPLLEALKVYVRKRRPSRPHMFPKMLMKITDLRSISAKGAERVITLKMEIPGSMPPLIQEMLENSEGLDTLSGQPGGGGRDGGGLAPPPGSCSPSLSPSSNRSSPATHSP
Aryl hydrocarbon receptor (Homo sapiens), sequence (P35869 whole entry, looked up): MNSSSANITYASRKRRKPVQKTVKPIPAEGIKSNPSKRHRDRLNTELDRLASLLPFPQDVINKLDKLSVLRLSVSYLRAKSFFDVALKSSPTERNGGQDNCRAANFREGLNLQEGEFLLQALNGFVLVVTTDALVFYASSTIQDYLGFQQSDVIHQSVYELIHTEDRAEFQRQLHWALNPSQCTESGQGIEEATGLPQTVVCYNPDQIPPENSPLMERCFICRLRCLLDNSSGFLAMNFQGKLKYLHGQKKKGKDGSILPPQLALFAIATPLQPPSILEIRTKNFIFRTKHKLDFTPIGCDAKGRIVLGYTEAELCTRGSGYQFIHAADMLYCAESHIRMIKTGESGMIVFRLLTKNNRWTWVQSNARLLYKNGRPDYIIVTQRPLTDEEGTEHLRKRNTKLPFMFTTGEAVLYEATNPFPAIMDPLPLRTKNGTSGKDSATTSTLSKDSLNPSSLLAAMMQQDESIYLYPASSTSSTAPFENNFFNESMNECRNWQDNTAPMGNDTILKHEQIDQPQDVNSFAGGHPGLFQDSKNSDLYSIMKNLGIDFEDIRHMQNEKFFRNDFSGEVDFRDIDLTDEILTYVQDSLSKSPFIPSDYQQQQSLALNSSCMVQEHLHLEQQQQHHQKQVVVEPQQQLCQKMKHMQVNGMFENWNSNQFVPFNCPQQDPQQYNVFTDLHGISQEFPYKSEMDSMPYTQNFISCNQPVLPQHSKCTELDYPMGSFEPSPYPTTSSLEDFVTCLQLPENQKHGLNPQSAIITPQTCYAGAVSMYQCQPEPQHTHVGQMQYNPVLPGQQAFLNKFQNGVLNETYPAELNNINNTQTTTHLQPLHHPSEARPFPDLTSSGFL
Transcription factor E2F1 (Homo sapiens), sequence (Q01094 whole entry, looked up): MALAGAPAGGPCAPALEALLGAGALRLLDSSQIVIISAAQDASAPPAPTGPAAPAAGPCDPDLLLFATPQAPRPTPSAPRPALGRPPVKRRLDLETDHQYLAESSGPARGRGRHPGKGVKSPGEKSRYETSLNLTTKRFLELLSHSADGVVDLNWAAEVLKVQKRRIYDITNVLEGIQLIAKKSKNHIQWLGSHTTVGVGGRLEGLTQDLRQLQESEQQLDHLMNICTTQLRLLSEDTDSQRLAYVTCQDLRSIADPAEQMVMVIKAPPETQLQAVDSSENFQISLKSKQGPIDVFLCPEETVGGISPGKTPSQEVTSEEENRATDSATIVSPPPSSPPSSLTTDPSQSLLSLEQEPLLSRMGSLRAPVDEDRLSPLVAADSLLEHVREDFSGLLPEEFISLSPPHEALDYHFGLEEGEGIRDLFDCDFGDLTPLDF

In general, AC50 refers to the concentration at which the activity in the assay is half-maximal. As to `N=C(N)c1ccc(OCCCCCOc2ccc(C(=N)N)cc2)cc1`, the AC50 was 116 µM (active) in [1]; 0.813 µM (active) in experiment [2]; 23.3 µM (active) in [4]; 137 µM (active) in experiment [7]; 87.5 µM (active) in experiment [9]; 23.2 µM (active) in [11]. The AC50 in [17] was 57.9 µM (active). For the same compound, the result in experiment [3], in experiment [5], in experiment [6], in experiment [8], in experiment [10] and in [12] was inactive. The result in experiment [13], in experiment [14], in experiment [15] and in experiment [16] was inactive.
Consider `CC(=O)Nc1ccc(O)cc1`, for which the outcome in experiment [1], in experiment [18], in experiment [2], in experiment [3], in experiment [4] and in experiment [6] was inactive. The result in [8], in experiment [9], in experiment [10], in [12], in experiment [19] and in [13] was inactive. Further, the result in experiment [14], in [15] and in experiment [17] was inactive.
Consider `NS(=O)(=O)O`, for which the outcome in experiment [1], in [18], in experiment [2], in [3], in [4] and in experiment [6] was inactive. Further, the outcome in [7], in experiment [8], in [9], in experiment [10], in experiment [12] and in [19] was inactive. In addition, the compound was called inactive in [13], in experiment [14], in experiment [15], in [16] and in experiment [17].
Regarding `O=C1NS(=O)(=O)c2ccccc21`, the call in experiment [1], in experiment [2], in experiment [3], in experiment [4], in [5] and in experiment [6] was inactive. Also, the result in [7], in experiment [8], in experiment [9], in experiment [10], in experiment [12] and in experiment [19] was inactive. The result in experiment [13], in [14], in [15] and in experiment [17] was inactive.
As to `CS(=O)(=O)c1ccc([C@@H](CC2CCCC2)C(=O)Nc2cnccn2)cc1Cl`, the concentration at half-maximal activity (AC50) in experiment [1] is 29.1 µM (active); in experiment [18] it was 68.4 µM (active); in experiment [4] it was 127 µM (active); in experiment [9], 50.6 µM (active); in experiment [13], 152 µM (active); in experiment [17], 30.2 µM (active). For the same compound, the compound was called inactive in experiment [3], in experiment [6], in [7], in [8], in [10] and in [12]. The result in [19], in experiment [14], in experiment [15] and in experiment [16] was inactive.
